Most compounds without a hit are left out; they make up all but 7.3% or so of the library.
VACV mCherry inh – vaccinia inhibition (mCherry reporter) | AID 720579 | 0.63% of 310,000 active | Potency, µM (doses to about 36.5 µM), inactives show at the top dose activity change, negative = inhibition, most hits filed as inhibitors | Vaccinia virus mCherry reporter infection, fluorescence; calls by dose curve; tested in A549 cells; also: potency is read from the fitted curve at half-maximal effect; nearly all actives have a fitted effect of over 35% in size
Vaccinia Venus – vaccinia inhibition (Venus reporter); Vaccinia virus Venus reporter expression, fluorescence; Potency, µM (doses to about 36.5 µM), for the others: at the highest dose activity change, negative = inhibition, actives largely listed as inhibitors; 0.46% of 330,000 active; AID 720580; calls by dose curve; tested in A549 cells; also: potency is read from the fitted curve at half-maximal effect; nearly all actives have a fitted effect of over 30% in size
HCV inhibitor – blocks hepatitis C virus; Huh7.5.1 HCVcc-Cre infection, luciferase reporter, 44 h; Potency, µM (highest dose often 41.8 µM), for the others: top-dose activity change, negative = inhibition, actives largely listed as inhibitors; 3.4% of 340,000 active; active = well fitted inhibition curve with a large enough effect; inconclusive = small, poorly fitted or top-dose-only effect, or another doubt; inactive = no such curve, though single readings can be large or run the other way; also: potency is read from the fitted curve at half-maximal effect
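1,000 cells/well; 4 h culture; + compound; + HCVcc-Cre (~0.5 moi); 44 h; luciferase substrate, RT 15 min; read 15 sec.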
HCMV inh – blocks human cytomegalovirus replication; 4.5% of 410,000 active; HFF cells, HCMV-luciferase reporter, 72 h; active compounds read low; activity change, negative = inhibition, % at 57.5 µM; in the data active = activity change below about -60%; inconclusive = no clear call, values can overlap the other calls; inactive = above about -39%
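Luciferase read-out from HCMV-luciferase-infected HFFs (MOI 1 PFU/cell) 72 h post infection at 37C; compounds added after 16 h cell attachment; activity normalized between buffer-only basal and Salinomycin (10uM) inhibitor controls.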
FMDV antiviral – foot and mouth disease virus antiviral activity; 1.2% of 410,000 active; FMDV antiviral cell-based qHTS; AID 1159524; Potency, µM (top dose mostly 57.9 µM), for the others: top-dose activity change, negative = inhibition, hits mostly inhibitors; calls by dose curve; tested in HEK293T cells; also: read-out not given here; potency is read from the fitted curve at half-maximal effect; nearly all actives have a fitted effect of over 45% in size
* = called active by the depositor; i = inactive; ? = inconclusive; nt = no result given; [ ] = another dose, or the depositor's remark. % is scaled to controls: 0 for no effect and ±100 for the full control effect.

SMILES	VACV mCherry inh	Vaccinia Venus	HCV inhibitor	HCMV inh	FMDV antiviral
CCOC(=O)CNC(c1ccccc1)c1cc(Br)ccc1NC(=O)c1ccc(Cl)cc1 (configuration not stated)	-8%	6%	nt	-14	?
CCc1ccccc1Nc1ncnc2ccccc12	-8%	-8%	?	-36	-9%
Cc1ccc(NC(=S)N2CCN(c3ccccn3)CC2)c(C)c1	nt	nt	2%	-31	-17%
Cc1ccc(CNC(=O)COC(=O)c2ccc(S(=O)(=O)NCc3ccco3)cc2)cc1	nt	nt	10%	?	-22%
O=C(c1ccc(Cl)cc1)C(CN1CCCC1)c1ccccc1 (configuration not stated)	nt	nt	?	-101*	25µM*
COc1ccccc1CNC(=O)c1cnc2sc(N3CCCCC3)nn2c1=O	-13%	-12%	nt	-11	-22%
CCc1cccc(C)c1NC(=S)NCCc1c(C)[nH]c2ccc(C)cc12	18µM*	?	35µM*	-72*	18%
COP(=S)(OC)Oc1ccc(Sc2ccc(OP(=S)(OC)OC)cc2)cc1	-6%	-18%	26%	-29	?
O=C(CSc1nnc(Cn2nnc3ccccc32)o1)Nc1cccc(Cl)c1	-14%	-10%	17%	36	9%
Nc1ccc(Cn2ccc3c4c(N)nc(N)nc4ccc32)cc1	0.35µM*	?	?	-99*	?
Cc1ccccc1CN1C(=O)CN=C(c2ccccc2)c2cc(Cl)ccc21	?	-22%	nt	-71*	?
O=C(CSc1ccc2ccccc2n1)N/N=C/c1ccccc1O	nt	nt	?	-100*	11%
CCOc1ccccc1OCC(=O)Nc1nnc(COC)s1	nt	nt	10%	-102*	17%
Cc1ccc(C)c(NC(=O)CSc2n[nH]c(-c3ccccn3)n2)c1	7.9µM*	?	?	?	19%
Cc1cc2nnc(SCc3ccc(F)cc3)n2c2ccccc12	-4%	-4%	nt	-4	5%
COc1cc2c3c(c1)c(C1=NC(=S)NC1=O)c(O)n3C(C)(C)C=C2C	nt	nt	4%	9	7%
CS(=O)(=O)c1ccc(C(=O)OCC(=O)NC(=O)C2CCCCC2)cc1[N+](=O)[O-]	nt	nt	-1%	-77*	22µM*
CN(C)CCNC(=O)c1ccc(-n2c(-c3ccccc3)cc3c2CCCCC3)cc1	i	-23%	nt	?	1%
CCOC(=O)C(=O)C1=C(N2CCOCC2)/C(=C\c2cccc([N+](=O)[O-])c2)CC1	i	-14%	25%	-72*	-15%
COc1cc(S(=O)(=O)n2ccc(C)n2)c(C)cc1C	i	-15%	nt	-37	-7%
C[C@H]1[C@@H](NS(=O)(=O)c2cn(C)cn2)CC[C@@]23CCCN2C(=O)CCC[C@@H]13	nt	nt	nt	-102*	nt
COc1ccc(S(=O)(=O)N2CCOCC2)cc1NC(=O)CN1C(=O)NC2(CCC(C)CC2)C1=O (configuration not stated)	i	-6%	nt	-2	-10%
CCNCc1nc2cc(Cl)ccc2c(=O)[nH]1	-11%	-20%	-25%	-69*	-8%
CC(NC(=O)c1ccc([N+](=O)[O-])o1)C1CC2CCC1C2 (configuration not stated)	?	-22%	11µM*	nt	-14%
CCOc1ccc(/C=C2\SC(=S)N(CCC(=O)N(CCO)c3ccccc3)C2=O)cc1	?	?	?	-100*	-19%
SMILES	VACV mCherry inh	Vaccinia Venus	HCV inhibitor	HCMV inh	FMDV antiviral
COc1ccc(F)cc1S(=O)(=O)Nc1cccc(C(=O)O)c1	-11%	3%	34%	87	0%
COc1ccc(/C=N/NC(=S)NCc2ccccc2)cc1OC	-8%	-12%	-3%	25	-13%
CC(C)(C)OC(=O)N1CCc2onc(-c3ccccc3[N+](=O)[O-])c2C1=O	-9%	14%	nt	-16	-8%
COc1ccc2[nH]c(C)c(CCNC(=S)Nc3cc(C)ccc3C)c2c1	-16%	-14%	?	-61*	-3%
Cn1nc(C(F)(F)F)cc1Oc1ncc(C(F)(F)F)cc1Cl	-13%	-2%	-13%	-62*	-2%
Cc1ccc(Cl)cc1N(CC(=O)Nc1cccc(N(C)S(C)(=O)=O)c1)S(C)(=O)=O	-23%	-14%	-7%	-17	5%
O=C(c1cc2ccc3cccnc3c2[nH]1)N1CCCCC1	-5%	-12%	nt	-67*	-49%
O=C(/C=C/c1ccccc1)CC(=O)c1ccccc1O	nt	nt	11µM*	19	24%
CN(C)S(=O)(=O)c1ccc2c(c1)nc(CCC(=O)NCCc1ccc(Cl)cc1)n2C	-17%	-17%	?	-27	-6%
OC(c1cc(C(F)(F)F)nc2c(C(F)(F)F)cccc12)C1CCCCN1 (configuration not stated)	?	?	?	-99*	?
CS(=O)(=O)c1ccc(C(=O)OCC(=O)N2CCN(CCC3CCCCC3)CC2)cc1[N+](=O)[O-]	nt	nt	nt	-103*	25µM*
Cc1cccc(NC(=O)COC(=O)c2ccc([N+](=O)[O-])o2)c1C	4%	-5%	17%	-32	-14%
OC(c1cc(-c2cccc(Cl)c2)nc2ccccc12)C1CCCCN1 (configuration not stated)	?	-21%	?	-98*	?
c1coc(CNc2ncnc3c2nc2n3CCCC2)c1	-28%	-19%	nt	nt	nt
CCC(C(=O)Nc1ccccc1C(=O)OC)n1nc(C)c2c(C)n(-c3ccc(C)cc3)nc2c1=O (configuration not stated)	?	?	nt	-94*	-10%
CCNC(=O)C1CCCN(C(=O)c2ccc(C(=O)OC)cc2)CC1 (configuration not stated)	17%	10%	nt	9	-7%
CN(C)c1cccc(C(=O)OC(C(=O)Nc2ccc(Cl)cc2C(F)(F)F)c2ccccc2)c1 (configuration not stated)	-4%	-19%	-16%	-63*	-24%
Cc1ccccc1/C=C/C(=O)c1ccc([N+](=O)[O-])o1	?	?	?	-103*	22µM*
Cc1ccn2c(C=O)c(-c3ccc(F)cc3)c(C=O)c2c1	nt	nt	11µM*	-28	-5%
COc1cc(CN2CCN(S(=O)(=O)c3ccc(NC(C)=O)cc3)CC2)cc(OC)c1OC	-12%	-6%	nt	-106*	-15%
Cn1nc(-c2ccccc2)c(CO)c1Oc1cccc(C(F)(F)F)c1	-23%	-18%	?	-4	?
NC(N)=Nc1cc2ccccc2c2ccccc12	nt	nt	nt	-83*	nt
CCCCn1nc(NC(=O)c2cccc(Cl)c2)c2cc3cccc(C)c3nc21	i	-17%	nt	-37	-18%
CSc1nnc(NC(=O)c2nc(S(=O)(=O)Cc3cccc(C)c3)ncc2Cl)s1	-7%	2%	13µM*	-103*	5.6µM*
CN(C)C=NC(=O)c1ccc(N2CCN(c3ncc(C(F)(F)F)cc3Cl)CC2)cc1	nt	-12%	9%	-19	-12%
CN(C)S(=O)(=O)c1cccc(NC(=O)CSc2nc3ccccc3[nH]2)c1	-11%	-15%	?	-61*	0%

From PubChem BioAssay
